Where “and” joins values, the source holds several entries; their conditions need not be identical. Identical values can stand only once. Records with an inconclusive call do not appear. Calls of active or inactive are those of the source. Unless noted, the call rests on the fitted dose curve; in most records, active means well fitted curve in the direction sought with a large enough effect; inconclusive means small, poorly fitted or top-dose-only effect, or another doubt; inactive means no such curve, though single readings can be large; an effect the other way counts as inactive or inconclusive.
Assays:
[1] = Cell Viability - N2a (AID 540); conditions: N2a mouse neuroblastoma cell viability; activity change, negative = cytotoxicity: at 92.2 µM (top of the series);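 further: plate controls were DMSO alone for no effect and tamoxifen control for full effect; nearly all actives have a fitted effect of over 45% in size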
In short: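 CellTiter-Glo ATP luminescence, read 20 min after reagent at room temperature, reported viability following 40 h compound treatment at 37 °C. N2a mouse neuroblastoma cells seeded 1500/well; Hill equation gave AC50.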

[2] = Cell Viability - H-4-II-E (AID 543);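 further: cells exposed to compound for 40 hours; on the % scale 0 is the no-effect control and ±100 the full control effect; nearly all actives have a fitted effect of over 35% in size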
In short: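 CellTiter-Glo luminescence (intracellular ATP) measured after 40 h compound exposure at 37 °C in H-4-II-E rat hepatoma cells seeded at 1500/well. Values are AC50s fitted with the standard Hill equation.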

[3] = Cell Viability - Mesenchymal (AID 546);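 further: cells exposed to compound for 40 hours before reading; 0% = DMSO only and -100% = 100 µM tamoxifen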
In short: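 CellTiter-Glo luminescence (intracellular ATP, 20 min room temperature) after 40 hr compound exposure at 37 °C of 1000 glomerulus-derived human kidney mesenchymal cells/well; AC50 values obtained by fitting qHTS concentration-response data to the Hill equation.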

[4] = Cellular Toxicity (caspase-3) Renal Proximal Tubule (AID 667);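 further: cells exposed to compound for 16 hours at 37 °C before detection; 0% = DMSO basal and 100% = 10 µM staurosporine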
In short: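 AC50 derived by standard Hill fit of concentration-response data, normalized between DMSO basal and 10 uM staurosporine as 100% stimulation. Cells: primary rat kidney proximal tubule, 16 h treatment at 37 °C.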

[5] = molecular target: Cytochrome P450 3A4 (Homo sapiens) (UniProt P08684); test: qHTS Assay for Inhibitors and Substrates of Cytochrome P450 3A4 (AID 884); further: nearly all actives have a fitted effect of over 50% in size; further: potency means the concentration at half of the fitted maximal effect
Chain of Cytochrome P450 3A4 (Homo sapiens) (P08684 whole entry, looked up): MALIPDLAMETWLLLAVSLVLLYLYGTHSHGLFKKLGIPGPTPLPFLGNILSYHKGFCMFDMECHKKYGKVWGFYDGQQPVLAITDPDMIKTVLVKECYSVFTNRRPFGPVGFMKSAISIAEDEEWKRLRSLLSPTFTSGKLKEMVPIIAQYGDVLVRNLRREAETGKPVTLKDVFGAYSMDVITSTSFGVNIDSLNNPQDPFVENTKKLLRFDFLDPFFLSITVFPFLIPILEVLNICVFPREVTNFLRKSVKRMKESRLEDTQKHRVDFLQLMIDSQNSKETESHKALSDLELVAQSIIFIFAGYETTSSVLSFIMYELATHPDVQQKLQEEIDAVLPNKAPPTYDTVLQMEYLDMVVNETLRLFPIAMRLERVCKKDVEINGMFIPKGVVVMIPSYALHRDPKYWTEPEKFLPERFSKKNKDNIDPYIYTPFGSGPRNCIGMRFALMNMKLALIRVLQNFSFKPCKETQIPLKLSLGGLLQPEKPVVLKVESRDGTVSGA
In short: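 Luminescent readout of luciferin produced by CYP3A4 (20 nM) dealkylation of Luciferin-PPXE, 25 uM (its KM). NADPH-driven reaction ran 60 min at RT after 10 min compound preincubation; data scaled to 57 uM ketoconazole as 100% inhibition.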

[6] = MultiTox-Fluor Cytotoxicity Assay - LYMP1-002 - Dead Cells (AID 960);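 further: 0% = DMSO and 100% = tetraoctylammonium bromide; nearly all actives have a fitted effect of over 60% in size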
In short: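 Dead-cell fluorescence (Ex/Em 485/520) after 16 h compound exposure at 37 C of LYMP1-002 lymphoblastoid cells in complete medium; AC50 by Hill equation, with data scaled between DMSO and 15 uM tetraoctylammonium bromide.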

[7] = MultiTox-Fluor Cytotoxicity Assay - LYMP1-003 - Live Cells (AID 962);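 further: cells exposed to compound for 16 hours at 37 °C; 0% = DMSO only and full loss = 92 µM tetraoctylammonium bromide; cytotoxic hits lower the live-cell protease signal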
In short: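 Live-cell protease activity (GF-AFC substrate, 405/510 nm, 60 min at room temperature) after 16 h, 37 C compound exposure of human lymphoblastoid LYMP1-003 cells; concentration-response fitted to the Hill equation for AC50.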

[8] = Cell Viability - LYMP2-004 (AID 966);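 further: plate controls were DMSO only for no effect and tetraoctylammonium bromide control for full effect; nearly all actives have a fitted effect of over 65% in size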
In short: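 AC50 values come from Hill modelling of concentration-dependent loss of intracellular ATP, measured by CellTiter-Glo luminescence. Human LYMP2-004 lymphoblastoid cells (2500/well) were exposed to compound for 24 h at 37 C.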

[9] = Cell Viability - LYMP2-007 (AID 979);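 further: cells exposed to compound for 24 h before reading; 0% = DMSO only and the negative end = 92 µM tetraoctylammonium bromide; nearly all actives have a fitted effect of over 60% in size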
In short: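 AC50 values come from Hill-equation fits of luminescent intracellular ATP (CellTiter-Glo, 30 min, room temperature) following 24 h compound exposure at 37 C. Cells: LYMP2-007 lymphoblastoid line, 2500 per well, in complete culture medium.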

[10] = Cell Viability - LYMP2-012 (AID 982);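 further: cellular ATP by luciferase luminescence where a drop means cytotoxicity; cells exposed to compound for one day before reading; 0% = DMSO only and full loss = 92 µM tetraoctylammonium bromide; nearly all actives have a fitted effect of over 55% in size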
[11] = Cell Viability - LYMP2-016 (AID 984); further: on the % scale 0 is the no-effect control and ±100 the full control effect; nearly all actives have a fitted effect of over 55% in size
In short: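 Cells were seeded at 2500 per well and rested 5 hr before a 24 hr compound exposure at 37 C. Viability was then gauged as cellular ATP by luciferase luminescence, with AC50 values fitted to the Hill equation.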

[12] = molecular target: Peroxisome proliferator-activated receptor gamma (Homo sapiens) (UniProt P37231); test: qHTS assay for small molecule agonists of peroxisome proliferator-activated receptor gamma signaling (AID 588536; active means well fitted curve in the direction sought with a large enough effect in the signal ratio, with a control signal flat, not every such curve was filed as active; the % refers to the signal ratio;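 further: 0% = DMSO basal wells and 100% = rosiglitazone at 2 µM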)
Chain of Peroxisome proliferator-activated receptor gamma (Homo sapiens) (P37231 whole entry, looked up): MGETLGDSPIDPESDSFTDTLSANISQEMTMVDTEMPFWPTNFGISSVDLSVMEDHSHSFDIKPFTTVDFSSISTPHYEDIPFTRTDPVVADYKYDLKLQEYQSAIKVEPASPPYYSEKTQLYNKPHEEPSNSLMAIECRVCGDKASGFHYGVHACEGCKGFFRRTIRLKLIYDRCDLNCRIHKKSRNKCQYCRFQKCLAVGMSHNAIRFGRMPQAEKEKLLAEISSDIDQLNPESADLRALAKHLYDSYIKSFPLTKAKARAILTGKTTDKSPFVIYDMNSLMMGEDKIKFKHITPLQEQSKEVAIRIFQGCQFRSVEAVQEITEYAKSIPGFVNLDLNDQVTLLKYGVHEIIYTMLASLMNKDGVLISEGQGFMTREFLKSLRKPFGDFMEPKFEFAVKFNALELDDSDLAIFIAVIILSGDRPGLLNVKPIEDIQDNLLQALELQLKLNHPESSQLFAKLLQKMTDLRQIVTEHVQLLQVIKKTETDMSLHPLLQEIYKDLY
In short: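 Beta-lactamase reporter read-out: CCF4 fluorescence (ex 405, em 460/530 nm) after 2 h at RT. HEK293 GeneBLAzer cells were treated for 16 h at 37 C. Hill fits gave EC50 and efficacy versus 2 uM rosiglitazone (100%) and DMSO (0%).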

[13] = qHTS assay for small molecule agonists of retinoid X receptor alpha signaling (AID 588544); conditions: HEK293T RXRa-UAS-bla, beta-lactamase reporter, 18 h; 530 nm emission
[14] = qHTS assay for small molecule antagonists of retinoid X receptor alpha signaling (AID 588546; active means well fitted inhibition curve with a large enough effect in the signal ratio, with a control signal flat, not every such curve was filed as active; the % refers to the signal ratio;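 further: cells stimulated with 9-cis-retinoic acid as agonist; on the % scale 0 is the no-effect control and ±100 the full control effect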); conditions: HEK293T RXRa-UAS-bla, beta-lactamase ratio, antagonist mode; measured here: W530 green channel, cytotoxicity proxy
In short: (§1)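 Beta-lactamase reporter inhibition, read as CCF4 fluorescence ratio (ex 405, em 460/530 nm) after 2 h at RT. HEK293T UAS-bla cells, 2500/well, were stimulated with 9-cis-RA at 500 or 100 nM final alongside test compound for 18 h at 37 C.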

[15] = molecular target: Retinoic acid receptor RXR-alpha (Homo sapiens) (UniProt P19793); test: as above; conditions: HEK293T RXRa-UAS-bla, beta-lactamase ratio, antagonist mode
Chain of Retinoic acid receptor RXR-alpha (Homo sapiens) (P19793 whole entry, looked up): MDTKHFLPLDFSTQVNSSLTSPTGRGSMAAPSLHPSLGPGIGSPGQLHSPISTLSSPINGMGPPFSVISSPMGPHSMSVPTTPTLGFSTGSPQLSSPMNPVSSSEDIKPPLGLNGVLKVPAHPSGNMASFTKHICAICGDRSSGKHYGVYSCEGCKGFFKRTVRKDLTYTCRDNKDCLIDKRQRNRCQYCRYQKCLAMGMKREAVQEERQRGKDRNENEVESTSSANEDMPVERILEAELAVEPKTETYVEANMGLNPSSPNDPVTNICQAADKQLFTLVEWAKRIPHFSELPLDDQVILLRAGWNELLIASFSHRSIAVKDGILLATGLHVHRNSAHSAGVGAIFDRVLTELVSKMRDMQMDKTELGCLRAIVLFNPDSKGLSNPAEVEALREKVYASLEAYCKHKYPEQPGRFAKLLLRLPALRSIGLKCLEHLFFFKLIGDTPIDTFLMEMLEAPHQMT
In short: as §1

[16] = molecular target: Tumor necrosis factor (Homo sapiens) (UniProt P01375); test: qHTS assay to identify small molecules that stimulate Tumor Necrosis Factor-alpha (TNF-alpha) secretion (AID 651757; active means well fitted curve in the direction sought with a large enough effect in the signal ratio; the % refers to the signal ratio; further: 0% is about no effect)
Chain of Tumor necrosis factor (Homo sapiens) (P01375 whole entry, looked up): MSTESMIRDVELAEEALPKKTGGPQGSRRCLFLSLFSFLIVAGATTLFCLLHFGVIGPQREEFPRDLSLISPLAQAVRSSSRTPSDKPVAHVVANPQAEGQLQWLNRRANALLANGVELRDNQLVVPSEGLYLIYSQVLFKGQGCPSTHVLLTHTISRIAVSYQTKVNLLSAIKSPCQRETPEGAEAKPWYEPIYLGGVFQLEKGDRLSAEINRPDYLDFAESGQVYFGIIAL
In short: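 Secreted TNF-alpha quantified by TR-FRET sandwich of two labeled anti-TNF-alpha antibodies, incubated 3 hr at room temperature. Preceded by 17 hr, 37 C compound treatment of THP-1 cells at 3000 cells/well.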

[17] = molecular target: Nuclear receptor ROR-gamma (Homo sapiens) (UniProt P51449); test: qHTS assay for small molecule antagonists of the retinoid-related orphan receptor gamma (ROR-gamma) signaling pathway (AID 651802);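 further: CHO cells with doxycycline-induced ROR-gamma expression; luciferase reporter luminescence driven by ROR response element; on the % scale 0 is the no-effect control and ±100 the full control effect; nearly all actives have a fitted effect of over 60% in size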
Chain of Nuclear receptor ROR-gamma (Homo sapiens) (P51449 whole entry, looked up): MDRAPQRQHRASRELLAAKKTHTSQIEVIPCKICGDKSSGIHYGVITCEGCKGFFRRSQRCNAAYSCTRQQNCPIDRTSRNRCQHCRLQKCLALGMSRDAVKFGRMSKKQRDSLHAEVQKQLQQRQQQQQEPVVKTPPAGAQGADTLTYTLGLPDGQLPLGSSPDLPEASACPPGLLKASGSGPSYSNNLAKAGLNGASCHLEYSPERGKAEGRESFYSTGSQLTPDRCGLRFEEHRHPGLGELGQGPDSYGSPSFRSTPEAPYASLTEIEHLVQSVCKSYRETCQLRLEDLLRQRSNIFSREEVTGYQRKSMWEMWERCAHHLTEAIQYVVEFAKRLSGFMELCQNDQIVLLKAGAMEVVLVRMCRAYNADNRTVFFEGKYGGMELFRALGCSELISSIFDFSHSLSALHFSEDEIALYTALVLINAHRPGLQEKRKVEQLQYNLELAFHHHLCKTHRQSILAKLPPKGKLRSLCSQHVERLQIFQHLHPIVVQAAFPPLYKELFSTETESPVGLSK
In short: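 Luminescence (One-Glo, 30 min RT) measured 16 h after compound addition and doxycycline induction at 37C. Reporter: RORE-luciferase under TET-inducible ROR-gamma in CHO cells.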

[18] = qHTS assay for small molecule agonists of the antioxidant response element (ARE) signaling pathway measured by Nrf2-dependant transcriptional activity (AID 720636; active means well fitted curve in the direction sought with a large enough effect in the repeat runs; an effect the other way counts as inactive or inconclusive;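 further: HepG2 cells with an ARE-driven luciferase reporter; % of control where 0% means no effect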)
In short: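 Attachment 6 hr at 37 C, then compound versus DMSO vehicle for 16 hr in ARE-luc HepG2 cells (1% dialyzed FBS); luminescence recorded 30 min after ONE-Glo addition at room temperature.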

[19] = qHTS assay for small molecule antagonists of the retinoid-related orphan receptor gamma (ROR-gamma) signaling pathway - cell viability counter screen (AID 720652; active means well fitted curve in the direction sought with a large enough effect in the repeat runs; an effect the other way counts as inactive or inconclusive;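 further: CHO reporter cells with doxycycline-induced ROR-gamma expression; compound exposure lasted 16 hr before ATP read; on the % scale 0 is the no-effect control and ±100 the full control effect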)
In short: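 Cytotoxicity counter screen: intracellular ATP (CellTiter-Glo luminescence) measured in the doxycycline-induced CHO RORE-luciferase reporter line after 16 hr compound exposure at 37 C, 5% CO2.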

[20] = molecular target: Nuclear receptor subfamily 1 group I member 2 (Rattus norvegicus) (UniProt Q9R1A7); test: qHTS assay for small molecule activators of the rat pregnane X receptor (rPXR) signaling pathway (AID 651751; call rule not given here; further: 0% is about no effect); conditions: rPXR reporter cells, luciferase (One-Glo), 24 h
Chain of Nuclear receptor subfamily 1 group I member 2 (Rattus norvegicus) (Q9R1A7 whole entry, looked up): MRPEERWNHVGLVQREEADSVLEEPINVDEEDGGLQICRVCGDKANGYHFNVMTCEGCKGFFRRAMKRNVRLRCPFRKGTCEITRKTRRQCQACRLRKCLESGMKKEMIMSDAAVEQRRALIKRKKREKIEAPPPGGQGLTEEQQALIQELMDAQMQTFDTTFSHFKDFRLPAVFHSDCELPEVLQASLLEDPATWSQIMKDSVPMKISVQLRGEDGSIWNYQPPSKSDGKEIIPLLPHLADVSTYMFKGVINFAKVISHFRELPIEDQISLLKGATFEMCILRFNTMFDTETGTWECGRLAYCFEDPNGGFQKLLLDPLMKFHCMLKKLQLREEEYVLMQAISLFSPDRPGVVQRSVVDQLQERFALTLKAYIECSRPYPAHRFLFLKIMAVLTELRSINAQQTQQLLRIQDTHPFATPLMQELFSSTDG

c1ccc2c(c1)CCNC2
inactive: Potency [1] | Potency [2] | Potency [3] | outcome [4] | Potency [5] | Potency [6] | outcome [7] | Potency [8] | Potency [9] | Potency [10] | Potency [11] | outcome [12] | max response [15] 19.2% | outcome [16] | Potency [17] | Potency [18] | Potency [19] | max response [20] -0.393%
-9.85%: max response [13]
-4.26%: max response [14]

Nc1ccc(Cc2ccc(N)c(Cl)c2)cc1Cl
inactive: Potency [3] | outcome [4] | outcome [7] | Potency [8] | Potency [9] | Potency [10] | Potency [11] | outcome [12] | max response [15] -29.3% | outcome [16] | Potency [18] | Potency [19]
active: Potency [5] 5.01 µM
-5.52%: max response [14]

O=[N+]([O-])CCO
inactive: Potency [1] | Potency [2] | outcome [4] | Potency [5] | Potency [6] | outcome [7] | Potency [8] | Potency [10] | Potency [11] | outcome [12] | max response [15] -8.95% | outcome [16] | Potency [17] | Potency [18] | Potency [19] | max response [20] 2.92%
2.49%: max response [14]
10.9%: max response [13]

c1ccc2c(c1)-c1cccc3c1c-2cc1ccccc13
inactive: Potency [17]

CC(=O)CCC(C)=O
-1.17%: max response [14]
0.0938%: max response [13]
inactive: Potency [1] | Potency [2] | Potency [3] | outcome [4] | Potency [5] | Potency [6] | outcome [7] | Potency [8] | Potency [9] | Potency [10] | Potency [11] | outcome [12] | max response [15] 0.643% | outcome [16] | Potency [18] | Potency [19] | max response [20] -1.31%

COc1ccccc1N
-8.71%: max response [13]
inactive: Potency [1] | Potency [2] | Potency [3] | outcome [4] | Potency [5] | Potency [6] | outcome [7] | Potency [8] | Potency [9] | Potency [10] | Potency [11] | outcome [12] | outcome [16] | Potency [17] | Potency [18] | Potency [19] | max response [20] 20.9%

O=[N+]([O-])c1ccccc1O
inactive: Potency [1] | Potency [2] | Potency [3] | outcome [4] | Potency [5] | Potency [6] | outcome [7] | Potency [8] | Potency [9] | Potency [10] | Potency [11] | outcome [12] | max response [15] -20.2% | outcome [16] | Potency [17] | Potency [18] | Potency [19] | max response [20] 0.314%
-4.21%: max response [13]
-5.99%: max response [14]

Oc1c(Cl)cccc1Cl
-9.58%: max response [14]
inactive: Potency [1] | Potency [2] | Potency [3] | outcome [4] | Potency [5] | Potency [6] | outcome [7] | Potency [8] | Potency [9] | Potency [10] | Potency [11] | outcome [12] | max response [15] 27.8% | outcome [16] | Potency [17] | Potency [18] | Potency [19] | max response [20] 5.06%
9.22%: max response [13]

COc1cc(-c2ccc(N)c(OC)c2)ccc1N
active: Potency [5] 12.6 µM
8.08% and -9.67%: max response [13]
0.0176% and -5.1%: max response [14]
inactive: Potency [1] | Potency [2] | Potency [3] | outcome [4] | Potency [6] | outcome [7] | Potency [8] | Potency [9] | Potency [10] | Potency [11] | outcome [12] | max response [15] -9.81% and -21.9% | Potency [17] | Potency [18] | max response [20] 3.75% and 3.76% and 11%

COC(=O)c1ccccc1N
inactive: Potency [1] | Potency [2] | Potency [3] | outcome [4] | Potency [5] | Potency [6] | outcome [7] | Potency [8] | Potency [9] | Potency [10] | Potency [11] | outcome [12] | max response [15] 17.4% | outcome [16] | Potency [17] | Potency [18] | Potency [19] | max response [20] -0.835%
-15.1%: max response [13]
0.965%: max response [14]

CC(Cl)(Cl)Cl
inactive: Potency [1] | Potency [2] | Potency [3] | Potency [5] | outcome [7] | Potency [8] | Potency [9] | Potency [10] | Potency [11] | outcome [12] | max response [15] 5.12% and 15.9% | outcome [16] | Potency [17] | Potency [18] | Potency [19] | max response [20] -1.71% and -2.72%
-3.95% and -14.6%: max response [13]
0.916% and -3.55%: max response [14]
